# Laboratory results from ChEMBL document CHEMBL3988442, “University of Dundee, Small-Polar-MMV Screening Library” (2021).
# Hit rate of the full screen: of about 48,000 compounds, about 13,000 (27%) showed an effect of 50% or more. The list shows a part of the results.
# Tested on: Wolbachia pipientis
# Assay: Anti-Wolbachia Cell-Based Screen
# Assay type: functional
# Parameters: scale not given: in the data most compounds retested in dose-response had high values
# Settings: 5 µM
row,Compound,Percent Effect [%]
1,COC(=O)CNC(=O)c1ccc(OC2CCN(S(C)(=O)=O)CC2)c(Cl)c1,-7.47
2,O=C(C1CCOC1)N1CCc2ncnc(-c3cccnc3)c2CC1 (configuration not stated),8.249
3,COCC1CN(S(C)(=O)=O)Cc2ncn(CC3CC3)c21 (configuration not stated),-3.416
4,Cc1oncc1C(=O)N[C@@H]1CN(c2ncccn2)C[C@@H]2CCCO[C@@H]21.O=C(O)C(F)(F)F,-3.566
5,Cc1cc(NC(=O)N(CCC#N)CCCN(C)C)ccc1F,-0.7911
6,CCNc1ncc(C(=O)NCc2csc(-c3cnccn3)n2)cn1,-2.125
7,CC(C)CN1CC(C(=O)NCCc2ccc(OC(F)F)cc2)CC1=O (configuration not stated),-18.94
8,O=C(Nc1cccc(N2CCN(CC3CC3)CC2)c1)C1CCCO1 (configuration not stated),-16.14
9,Cn1cnnc1C1CCCN(C(=O)c2cc3ccccc3[nH]2)C1 (configuration not stated),124.8
10,COc1cc(C)nc(N2CCN(C(=O)CCc3nccs3)CC2)n1,-2.127
11,CO[C@@H]1CN(c2ccccc2)S(=O)(=O)[C@@]12CCNC2,127.8
12,Cc1csc(CN2CCC[C@]3(C[C@H](OCC4CC4)CO3)C2)n1,94.91
13,COCCc1noc(CNC2CCc3nc(C(C)C)nn3C2)n1 (configuration not stated),-13.08
14,c1ccc(Oc2ncccc2CNCc2ccccn2)cc1,6.646
15,O=C(NCc1csc(Br)c1)c1ccc(=O)[nH]n1,9.228
16,CC(C)c1nnc(NCc2cc3n(n2)CCNC3)s1,7.297
17,CC(CS(C)(=O)=O)N(C(=O)Nc1ccc(F)cc1F)C1CC1 (configuration not stated),2.637
18,O=C(CNc1ccc(F)cc1OCC(F)(F)F)NCc1ccco1,-21.13
19,Cc1ccc(Oc2ncccc2CNC(=O)NC2CCCCC2)cn1,-14.6
20,CC(C(=O)NCCc1cccs1)N1CCC(n2ccnc2)CC1 (configuration not stated),14.05
21,O=C(NC1CC1)C1CCN(Cn2nc(-c3ccccc3)oc2=O)CC1,10.01
22,CC(NCC1CCN(CCO)CC1)c1ccc(C(F)(F)F)cc1 (configuration not stated),4.315
23,COC1COC2(CCN(Cc3ccco3)CC2)C1 (configuration not stated),-9.93

row,Compound,Percent Effect [%]
1,Cn1nnc2c1C(COCC1CC1)CN(C(=O)C1=CCCC1)C2 (configuration not stated),-1.372
2,CNC(=O)c1cc2c(nc1N(C)C)CCN(c1ncc(C)cn1)CC2.O=C(O)C(F)(F)F,101.6
3,Cc1cccc(C(=O)N2CCN(c3ccc(-n4cccc4)nn3)CC2)c1,0.6328
4,CC(C)C(C)NC(=O)c1cccn1Cc1cccnc1 (configuration not stated),-0.09991
5,O=C(NCCNc1ccccn1)NCC1CCS(=O)(=O)C1 (configuration not stated),7.118
6,COc1ccc(NC(=O)N2CCC(c3nnc[nH]3)CC2)cc1C,-18.03
7,CCCn1[nH]cc/c1=N\C(=O)CN1CCC[C@H]1CO,0.9827
8,Cc1cnc(-c2nc(C3CCN(Cc4ccccc4C)CC3)no2)cn1,126.9
9,CC(C)N1CCOC(CC(=O)N2CCCN(Cc3ccncc3)CC2)C1 (configuration not stated),108.1
10,CSc1ccccc1NC(=O)CCN1CCC(C(=O)N(C)C)CC1,8.025
11,OCCNc1nccc(-c2c[nH]nc2-c2ccncc2)n1,131
12,O=C(C1CC(F)(F)C1)N1C[C@@H]2CN(CC3CC3)CCO[C@@H]2C1.O=C(O)C(F)(F)F,110.9
13,O=C(c1cc2c(s1)CCC2)N1CCCC(c2cnccn2)C1 (configuration not stated),144.9
14,CC(C)n1cnnc1CNC(=O)CCCOc1ccccc1Cl,-21.75
15,CN1CCN(Cc2ccccc2CNC(=O)c2cc(Cl)ccc2F)CC1,-3.272
16,COc1c(C2CCCN2C(=O)c2csc(C(C)C)n2)c(C)nn1C (configuration not stated),8.615
17,O=C1NCCN1C1CCN(Cc2nc(-c3ccoc3)no2)CC1,0.168
18,Cc1noc(NCc2ccc(F)cc2F)n1,23.53
19,Cc1nc(C2CCCN2Cc2nnc(Cc3ccccc3)o2)no1 (configuration not stated),-12.76
20,Nc1ncccc1C(=O)NCc1ccc(Br)cc1,135.9
21,Cc1nn(CC(C)C)c(N(C)C)c1CNCc1ccc(CO)c(F)c1,108.6
22,CC(Cn1cncn1)NC(=O)Nc1ccc(F)cc1OCC1CC1 (configuration not stated),4.941
23,COCC1CN(C(=O)c2cccn2C)Cc2ncnn2C1 (configuration not stated),-3.009

row,Compound,Percent Effect [%]
1,CS(=O)(=O)N1C[C@H]2CN(CC3CC3)C(=O)[C@H]2C1,101.9
2,CN(C(=O)c1ccccn1)c1nc2c(s1)CCc1c-2cnn1C,-10.1
3,CN(Cc1cc(C(C)(C)C)n[nH]1)C(=O)c1cn2ccsc2n1,85.98
4,CC(C)Cc1cc(C(=O)NC(C)(C)c2nnc(N)s2)n(C)n1,-11.71
5,CCCOC(C)Cn1ccc2[nH]c(=O)c(C#N)cc2c1=O (configuration not stated),-62.19
6,O=C(CCc1nccs1)N1CCN(c2cccnn2)CC1,5.775
7,O=C(O)C(F)(F)F.O=C(c1ccccc1)N1CCC[C@]2(C[C@@H](OCc3ccncc3)CO2)C1,6.805
8,Cc1nnc(N(CCC#N)CCC#N)s1,120.1
9,Cc1nn(C)c(N2CCOCC2)c1CNC(C)c1cccnc1 (configuration not stated),-5.13
10,Cc1nc(C)n(CC2CCCN(CCC(=O)N3CCCCC3)C2)n1 (configuration not stated),-10.32
11,CCc1c(O)nc(SCC(=O)Nc2ccccc2)n(C(C)CC)c1=O (configuration not stated),-0.04082
12,O=C(NCC1CC2(CO1)CN(Cc1cccs1)C2)C1CCC1.O=C(O)C(F)(F)F (configuration not stated),112.2
13,COc1ccc(CCNC(=O)C2CCCOC2)c(Cl)c1 (configuration not stated),0.5663
14,Cc1cc(C)c2c(N3CCN(C(=O)N4CCOCC4)CC3)ncnc2n1,86.86
15,Cc1cc2[nH]c(=O)c(=O)[nH]c2cc1S(=O)(=O)NC1CCCCC1,114.9
16,COc1ccc2cc(CN(C)CCc3cn[nH]c3)c(=O)[nH]c2c1,-3.299
17,COc1ccc(C(=O)NCc2ccon2)cc1F,-47.25
18,Cc1[nH]ncc1CCCNC(=O)Nc1ccc(F)cc1,17.19
19,CS(=O)(=O)NC1CCCN(c2ccc(C#N)cn2)C1 (configuration not stated),4.469
20,Cc1cccc(C(=O)N2CCCN(CCc3scnc3C)CC2)c1,-3.968
21,Cc1ccc(C)c(OCc2cc(C(=O)N(C)Cc3nonc3C)no2)c1,-9.317
22,CCSc1cc(C(=O)NCc2ccccc2O)ccn1,-4.116
23,COc1ccc(CN2CCC3(CCN(c4cccnc4)C3=O)C2)cc1.O=C(O)C(F)(F)F.O=C(O)C(F)(F)F (configuration not stated),-2.008

row,Compound,Percent Effect [%]
1,Cc1cccc(CN2CCN(C(=O)[C@@H]3CSCN3C)CC2)c1,0.2793
2,COc1cccc(C(C)N2CCN(S(C)(=O)=O)CC2)c1 (configuration not stated),-19.03
3,Cc1nc(C)c(C(=O)N2CCc3nc4c(C)csc4c(=O)n3CC2)s1.Cl,93.57
4,COCCN(Cc1ccccn1)C(=O)Nc1cccnc1N1CCCC1,-3.62
5,O=C(c1cccs1)N1CCOCC2(C1)CN(c1ccccc1)C(=O)CO2 (configuration not stated),85.77
6,COc1cccc(CNc2cnn(CC(F)F)c2)c1,110.9
7,CN1CC(C)(C)CN(C(=O)CCc2ccccc2)CC1=O,83.23
8,CC(NCCN1CCC(N(C)C)CC1)c1ccc(F)cc1N(C)C (configuration not stated),-1.854
9,Cc1nc(C)n(CC2CN(Cc3cc(C#N)ccc3F)CCO2)n1 (configuration not stated),105.5
10,COCC(=O)N1CC(=O)c2sc(Nc3ccc(F)cc3F)nc2C1,92.12
11,N#CCc1ccc(NC(=O)N[C@H](CO)Cc2ccc(O)cc2)cc1,-6.882
12,Cc1cnn(-c2ccc(C(=O)N3CCN(C)CC3C)cc2)c1 (configuration not stated),-5.131
13,Cc1ccc(OCC(=O)NC2(C#N)CCSCC2)cc1C,-7.391
14,CCc1cc(CNC(=O)N(C2CC2)C(C)c2ccco2)[nH]n1 (configuration not stated),-14.67
15,COc1ccc(NC(=O)CCC2CCCN(S(=O)(=O)C3CC3)C2)c(C)c1 (configuration not stated),-10.5
16,COCCN1CCC(NC(=O)C(C)C)CC1,-12.29
17,O=C(NCC1CC[C@@H]2[C@@H]1OCCN2Cc1cccs1)c1ccco1.O=C(O)C(F)(F)F (some centres not stated),0.6461
18,Cc1nnc(CN2CCN(C(C)c3nc(C4CC4)no3)CC2)o1 (configuration not stated),96.71
19,CCOC(=O)C1CCN(C(=O)Cc2c(C)nc(C)[nH]c2=O)CC1,4.435
20,CN(C)c1cc(N(C)Cc2cc(C(C)(C)C)n[nH]2)ncn1,2.487
21,CC(=O)NC(=O)C1(CCCc2ccncc2)CCN1 (configuration not stated),96.13
22,Cc1noc(-c2ccc(N3CCCC(C(=O)O)C3)nc2)n1 (configuration not stated),-4.979
23,O=C(Nc1ccc(S(=O)(=O)Nc2ccccc2)cc1)N1CCCC1,10.15

row,Compound,Percent Effect [%]
1,Cn1cc(CN2CC[C@@H]3[C@H]2CCC(=O)N3c2ccccc2)cn1.O=C(O)C(F)(F)F,107.5
2,COc1cc(N2CC3(CCN(c4ncccn4)C3)C2)ncn1,-18.99
3,O=C(c1ccsc1)N1CCC2(CC1)CCN(S(=O)(=O)C1CC1)CC2,99.84
4,CCc1cn[nH]c1C1CCN(C(=O)c2cc(C#N)c(=O)[nH]c2C)CC1,0.2267
5,c1ccc2c(c1)CC(Cc1cc(N3CCCC3)cnn1)CO2 (configuration not stated),9.635
6,CO[C@@H]1CN(c2ccccc2)S(=O)(=O)[C@@]12CCN(C(=O)N(C)C)C2,88.6
7,Cc1nc(O)c2nnn(C[C@H]3CCCN3C(=O)c3cccs3)c2n1,86.95
8,CC(C)(C)n1cc(C(=O)N2CCCN(Cc3cccs3)CC2)cn1,-3.981
9,CCC(C)N1CCc2c(C(=O)N(C)Cc3ccccn3)nn(C)c2C1 (configuration not stated),-11.92
10,O=C(C1CCOC1)N1Cc2ccccc2OC2(CCOCC2)C1 (configuration not stated),110.4
11,Fc1cnc(N2CCOCC3(CCCN(c4cnccn4)C3)C2)nc1 (configuration not stated),-10.42
12,CCN(Cc1noc(C)n1)C(=O)C(c1ccc(C)cc1)N(C)C (configuration not stated),-5.423
13,O=C(c1ccco1)N1CC[C@H]2[C@H]1CCN2S(=O)(=O)C1CC1,-8.248
14,CC(C)(C)C(=O)N1C[C@H](c2ccsc2)[C@H]2CN(C3CCCCC3)CC[C@H]21.Cl,142.3
15,Cc1cnn(C2CN(CC(O)Cn3cccn3)C2)c1 (configuration not stated),-31.52
16,O=C1CCNc2ccc(F)cc2CN1Cc1ccco1,96.92
17,CCc1ncc(-c2nccn2-c2cccc(CC(=O)O)c2)cn1,-3.277
18,Cl.Cl.NCC(=O)N1CCCC(c2ccnc(Nc3cnccn3)n2)C1 (configuration not stated),138.9
19,COc1cc(-c2cnnc(NCCCOC(C)C)n2)cc(OC)c1OC,29.72
20,CC(COc1ccccc1)NS(C)(=O)=O (configuration not stated),-8.999
